Assay results reported in PubChem BioAssay.
For part of these data: Measured potencies and affinities stand elsewhere. This is one part of the list. Calls of active or inactive are those of the source.

Legend:
[1] = target: Inward rectifier potassium channel 2 (Mus musculus) (UniProt P35561); test: inhibition of Kir2.1 inward rectifier potassium flux – cell-based, FluxOR thallium flux, duplicate, confirmation (AID 2032); conditions: Kir2.1-expressing cells, FluxOR thallium flux fluorescence, at 10 µM; hits give low values
[2] = parental HEK293 cell activity, no Kir2.1 – FluxOR thallium flux, duplicate, single concentration, counter-screen for Kir2.1 inhibitor project, confirmation (AID 2105;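 active means dye signal at least 3 control SD above or below untreated wells in both duplicates, raw fluorescence within 3, either direction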;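 on FluxOR signal as % of negative control (100 = no effect): percent is based on the flux ratio of peak minus minimum fluorescence over baseline F0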); conditions: parental HEK293 cells, FluxOR thallium flux fluorescence, at 10 µM; 0% = unstimulated blank wells
[3] = parental CHO-K1 cell activation, no KCNQ2 – FluxOR thallium flux, duplicate, counter-screen for KCNQ2 potentiator project, confirmation (AID 2282;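 active means signal rise of at least 3 SD above the untreated control mean, in both duplicate wells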;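 further: counter screen of KCNQ2 potentiator hits so any rise reflects channel-independent effects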); conditions: parental CHO-K1 cells, FluxOR thallium flux fluorescence; at 10 µM; hits give high values; zero = vehicle mean+3SD, 100% = vehicle-minus-blank window
[4] = target: Potassium voltage-gated channel subfamily KQT member 1 (Homo sapiens) (UniProt P51787); test: KCNQ1 activation in stable CHO cells – cell-based, FluxOR thallium flux, selectivity assay for KCNQ2 potentiator project, confirmation (AID 2283;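 active means fluorescence ratio rise of at least 3 SD of vehicle wells above their mean, in both replicate wells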;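 further: 0% = vehicle mean plus 3 SD and 100% = vehicle minus unstimulated blank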); conditions: FluxOR thallium flux fluorescence, at 10 µM, hits give high values, beyond 3SD, as % of vehicle-control signal
[5] = target: Potassium voltage-gated channel subfamily KQT member 2 (Rattus norvegicus) (UniProt O88943); test: KCNQ2 potassium channel activity enhancers – cell-based, CHO, FluxOR thallium flux, duplicate, confirmation (AID 2287;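 active means fluorescence ratio rising 3 SD or more over the vehicle control mean in both replicates, plus primary screen hit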;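 further: peak minus minimum thallium fluorescence divided by baseline after K/Tl stimulus; 0% = vehicle mean plus 3 SD and 100% = vehicle minus unstimulated blank difference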); conditions: CHO-KCNQ2 cells, FluxOR thallium flux fluorescence; at 10 µM; hits give high values
[6] = target: Inward rectifier potassium channel 2 (Mus musculus) (UniProt P35561); test: PubChem AID 2345; conditions: HEK293 Kir2.1, FluxOR thallium flux fluorescence; at 10 µM; hits give high values;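 further: 0% = vehicle mean plus 3 SD and 100% = vehicle minus no-stimulus blank window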
[7] = target: Potassium voltage-gated channel subfamily KQT member 2 (Rattus norvegicus) (UniProt O88943); test: W236L mutant KCNQ2 current enhancers – cell-based, rat KCNQ2 W236L, CHO, automated patch clamp, mechanism study for KCNQ2 potentiator project (AID 2558;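 active means current increase at least 3 SD of the untreated controls above them in both duplicate recordings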); conditions: at 25 µM
[8] = nonspecific flux increase, KCNQ1-free cells – parental CHO cells, counter-screen for KCNQ1 potentiator project (AID 493006;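 active means duplicate-averaged activation above buffer control mean plus 5 SD of those controls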;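 further: fluorescence ratio of max minus min over baseline after K+ and Tl+ depolarization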); conditions: parental CHO-K1 cells, FluxOR thallium flux, at 10 µM; hits give high values
[9] = target: Potassium voltage-gated channel subfamily KQT member 1 (Homo sapiens) (UniProt P51787); test: enhancement of KCNQ1 channel thallium flux – FluxOR thallium flux, CHO cells, duplicates, confirmation (AID 493007;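 active means potentiation averaged over duplicate wells exceeding buffer-only control mean by more than 3 SD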;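 further: 0% = buffer-only wells and 100% = R-L3 activator control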); conditions: KCNQ1 cell line, FluxOR thallium flux fluorescence, at 10 µM; hits give high values, % of reference activator effect, buffer zero
[10] = target: Potassium voltage-gated channel subfamily KQT member 2 (Rattus norvegicus) (UniProt O88943); test: KCNQ2 thallium flux enhancement – KCNQ2-CHO-K1 cells, selectivity assay for KCNQ1 potentiator project (AID 493009;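 active means mean duplicate potentiation above the buffer control mean plus 5 SD of buffer wells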;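 further: assay conditions were tuned for KCNQ1 rather than KCNQ2 modulators; signal is max minus min fluorescence divided by baseline after thallium stimulus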); conditions: FluxOR thallium flux fluorescence, at 10 µM; hits give high values, scaled: buffer 0, activator control 100
[11] = target: Potassium voltage-gated channel subfamily KQT member 1 (Homo sapiens) (UniProt P51787); test: KCNQ1 activators by electrophysiology – IonWorks patch clamp, KCNQ1-CHO cells, orthogonal assay for KCNQ1 potentiator project, confirmation (AID 493184;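 active means current rise at least 3 SD above the untreated control mean in each of two repeat wells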); conditions: automated patch clamp current, at 10 µM; hits give high values
[12] = target: Potassium voltage-gated channel subfamily KQT member 1 (Homo sapiens) (UniProt P51787); test: blockers of human KCNQ1 channel – cell-based, Tl flux, duplicate, confirmation (AID 588353;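 active means primary screen active, with duplicate mean exceeding buffer control mean plus 3 SD of buffer wells, cut at about 28% in these data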;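 further: 0% = buffer control ratio and 100% = XE991 inhibitor control ratio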); conditions: KCNQ1 cell line, FluxOR thallium flux fluorescence; at 10 µM; hits give high values
[13] = nonspecific activity in CHO-K1 cells without KCNQ1 – parental CHO cells, Tl flux, counter-screen for KCNQ1 inhibitor project (AID 588366;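 active means mean of duplicate thallium-flux fluorescence ratios in parental host cells more than 5 SD below the buffer control mean, cut at about 0.38 in these data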;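 further: ratio is peak minus minimum fluorescence divided by baseline fluorescence; actives read low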); conditions: parental CHO-K1, FluxOR thallium flux fluorescence ratio; at 10 µM; hits give low values; zero means no signal rise above baseline
[14] = target: Potassium voltage-gated channel subfamily KQT member 2 (Rattus norvegicus) (UniProt O88943); test: block of rat KCNQ2 potassium channel – cell-based, selectivity assay for KCNQ1 inhibitor project (AID 651746;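 active means mean percent inhibition of the KCNQ2 thallium signal more than 5 SD above the buffer-only control wells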;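 further: 0% = buffer control wells and 100% = XE-991 inhibitor control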); conditions: KCNQ2 cells, FluxOR thallium flux fluorescence, at 10 µM; hits give high values
[15] = system: TRPC4 beta (transient receptor potential cation channel C4), mouse; test: TRPC4 cation channel opening, retest – cell-based, Fluo4 calcium, HEK293 TRPC4beta/mu-opioid, duplicates, 10 µM, confirmation (AID 2426;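 active means fluorescence ratio normalized to control raised more than 50% in primary screen plus both repeat runs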;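 further: percent rise of integrated ratio over buffer wells lacking compound which define 0%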); conditions: Fluo4 calcium fluorescence, at 10 µM; hits give high values
[16] = system: transient receptor potential cation channel C4 beta (TRPC4), mouse; test: TRPC4 cation channel opening, second retest – cell-based, second round, Fluo4, HEK293 TRPC4beta/mu-opioid, 1 µM, confirmation (AID 2461;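 active means primary screen active and over 50% activation in each of two duplicate runs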); conditions: Fluo4 calcium fluorescence, at 1 µM; hits give high values
[17] = system: TRPC4 (transient receptor potential cation channel C4 beta), mouse; test: potentiation of DAMGO EC20 TRPC4 response – cell-based, second round, Fluo-4, HEK293 TRPC4beta/mu-opioid, 1 µM, confirmation (AID 2554;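 active means primary screen hit whose fluorescence ratio, in both repeats, exceeds the weak agonist control mean by 3 SD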); conditions: DAMGO EC20, Fluo-4 calcium flux, at 1 µM; hits give high values
[18] = system: TRPC4 beta (transient receptor potential cation channel C4), mouse; test: potentiation of DAMGO EC20 TRPC4 response – cell-based, Fluo-4, HEK293 TRPC4beta/mu-opioid, confirmation (AID 2555;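 active means primary screen hit whose calcium fluorescence ratio, in both repeats, exceeds the weak agonist control mean by 3 SD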); conditions: DAMGO EC20, Fluo-4 calcium flux, at 10 µM; hits give high values
[19] = target: Short transient receptor potential channel 4 (Mus musculus) (UniProt Q9QUQ5); test: blockers of DAMGO-evoked TRPC4 calcium flux – cell-based, Fluo4, HEK293 TRPC4beta/mu-opioid, confirmation (AID 2636;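 active means calcium signal cut by more than 3 SD below the full-agonist control yet still positive, in both repeats and the earlier primary screen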); conditions: at 10 µM; hits give high values
[20] = target: Short transient receptor potential channel 4 (Mus musculus) (UniProt Q9QUQ5); test: blockers of DAMGO-evoked TRPC4 calcium flux – cell-based, second round, Fluo4, HEK293 TRPC4beta/mu-opioid, 1 µM, confirmation (AID 2637;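 active means calcium signal ratio cut to more than 3 SD under the fully stimulated control mean yet still positive, in both repeats and the primary screen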); conditions: at 1 µM; hits give high values
[21] = target: Short transient receptor potential channel 4 (Mus musculus) (UniProt Q9QUQ5); test: calcium entry via TRPC4 opening agents – cell-based, HEK293 TRPC4/mu-opioid, Fluo-4 calcium, dose response (AID 434937;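 active means primary screen activator hit with a dose response curve and TRPC4 channel activation at any tested dose; inactive means no activation, no dose response, or not a primary hit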)
[22] = target: Short transient receptor potential channel 4 (Mus musculus) (UniProt Q9QUQ5); test: potentiation of DAMGO-evoked TRPC4 calcium signal – cell-based, HEK293 TRPC4/mu-opioid, Fluo-4 calcium, EC20 DAMGO, dose response (AID 434941;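 active means earlier screen potentiator hit that boosts the TRPC4 ion channel at some dose, with a dose response; inactive means no potentiation, no dose response, or not a prior hit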;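 further: calcium entry triggered by an EC20 dose of DAMGO at the co-expressed mu-opioid receptor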)
[23] = target: Short transient receptor potential channel 4 (Mus musculus) (UniProt Q9QUQ5); test: block of DAMGO-driven TRPC4 calcium entry – cell-based, HEK293 TRPC4/mu-opioid, Fluo-4 calcium, dose response (AID 434942;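 active means primary screen inhibitor hit that blocks the TRPC4 channel at some tested dose, yielding a dose curve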)
[24] = target: Short transient receptor potential channel 6 (Mus musculus) (UniProt Q61143); test: TRPC6 blockade by TRPC4 inhibitor hits – cell-based, HEK293, membrane potential dye, duplicate, selectivity assay for TRPC4 inhibitor project, confirmation (AID 434948;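 active means active in primary screen and both duplicates, each dropping signal beyond three positive-control SD with fluorescence still positive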); conditions: HEK293 TRPC6, membrane potential dye fluorescence, at 10 µM, stimulated with maximal-effect acetylcholine; hits give high values
[25] = target: Short transient receptor potential channel 6 (Mus musculus) (UniProt Q61143); test: TRPC6 opening by TRPC4 activator hits – cell-based, HEK293, membrane potential dye, duplicate, selectivity assay for TRPC4 activator project, confirmation (AID 434950;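 active means membrane potential signal rise above negative control mean plus 3 SD in both duplicates, also active in the earlier TRPC4 screen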); conditions: HEK293 TRPC6, membrane potential fluorescence, at 10 µM; activation: hits give high values; outcome: activation
[26] = target: Short transient receptor potential channel 6 (Mus musculus) (UniProt Q61143); test: positive modulators of mouse TRPC6 channel – HEK293 cells, membrane potential dye, duplicate, selectivity assay for TRPC4 potentiator project, confirmation (AID 434952;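 active means compound raising the membrane signal above positive-control mean plus 3 SD in both repeats, and a primary screen hit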); conditions: HEK293 TRPC6, membrane potential dye fluorescence, at 10 µM, maximal acetylcholine added after compound; hits give high values
[27] = target: Short transient receptor potential channel 4 (Mus musculus) (UniProt Q9QUQ5); test: calcium flux activators in TRPC4/5HT1a cells, counter-screen for TRPC4 activator project, cell-based, second counter screen, HEK293 TRPC4/5HT1a, Fluo-4 (AID 434977;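 active means calcium signal rise above buffer-control mean plus 5 SD in both duplicates, and also a hit in the primary screen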;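 further: plate controls were assay buffer for no effect and maximal serotonin response for full effect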); conditions: Fluo-4 calcium flux, at 10 µM; hits give high values
[28] = serotonin-gated TRPC4 signal block – cell-based, second counter screen, HEK293 TRPC4/5HT1a, Fluo-4, counter-screen for TRPC4 inhibitor project, confirmation (AID 434978;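 active means primary screen active whose calcium signal fell more than 3 SD beyond the full-serotonin control mean in both duplicate plates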;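 further: serotonin given first at submaximal then at maximal dose after compound preincubation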); conditions: Fluo-4 calcium flux, at 10 µM, serotonin added to trigger calcium flux; hits give high values
[29] = system: TRPC4 (mouse), co-expressed with 5HT1a in HEK293; test: enhancement of serotonin-evoked TRPC4 response – cell-based, second counter screen, HEK293 TRPC4/5HT1a, Fluo-4, counter-screen for TRPC4 potentiator project, confirmation (AID 434979;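 active means signal rise over 3 SD above mean of control wells given weak agonist, in both repeats and first screen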); conditions: Fluo-4 calcium flux, at 10 µM, serotonin added at its EC20 dose; hits give high values
[30] = nonspecific calcium rise without TRPC4 – cell-based, HEK293 mu-opioid receptor line, counter-screen for TRPC4 activator project, confirmation (AID 449723;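 active means hit in primary screen, with calcium signal over 5 SD above buffer well mean in both duplicates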;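 further: counter screen cells carry the mu-opioid receptor alone and lack TRPC4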); conditions: HEK293 mu-opioid cells, Fluo-4 calcium fluorescence, at 10 µM; hits give high values
[31] = nonspecific potentiation of DAMGO calcium response – cell-based, HEK293 mu-opioid receptor line, counter-screen for TRPC4 allosteric potentiator project, confirmation (AID 449724;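 active means calcium signal rise more than 3 SD above the low-dose agonist control mean, in both duplicate plates and the primary screen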); conditions: HEK293 mu-opioid receptor cells, Fluo-4 calcium flux, at 10 µM, compound added before EC20 DAMGO stimulus; hits give high values
[32] = target: Potassium voltage-gated channel subfamily E member 1 (Homo sapiens) + Potassium voltage-gated channel subfamily KQT member 1 (Homo sapiens) (UniProt P15382+P51787); test: block of human IKs channel complex – CHO-K1 cells, thallium flux, FluxOR, selectivity assay for KCNQ1 inhibitor project (AID 652147;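 active means mean percent inhibition of duplicate wells above the buffer-only control mean plus 3 SD of those controls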); conditions: KCNQ1/KCNE1 cells, FluxOR thallium flux fluorescence; at 10 µM
[33] = target: Short transient receptor potential channel 4 (Mus musculus) (UniProt Q9QUQ5); test: DAMGO-gated TRPC4 membrane potential modulation – cell-based, second specificity screen, HEK293 TRPC4/mu-opioid, selectivity assay for TRPC6 inhibitor project, confirmation (AID 2776;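 active means compounds whose fluorescence signal differed from control wells by over 3 SD, either direction, in both duplicate plates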); conditions: HEK293 TRPC4/MOR, membrane potential dye fluorescence, at 10 µM, channel activated by saturating DAMGO dose; hits give high values
[34] = system: transient receptor potential cation channel C4 (TRPC4), mouse; test: membrane potential change in TRPC4 cells – cell-based, HEK293 TRPC4/mu-opioid, membrane potential dye, selectivity assay for TRPC6 inhibitor project, confirmation (AID 2777;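 active means rise or fall in signal beyond 3 SD of buffer-only wells in both replicate plates, either sign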;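 further: integrated kinetic ratio of fluorescence range over baseline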); conditions: membrane potential fluorescence, at 10 µM
[35] = parental HEK293 depolarization signal interference – cell-based, second counter screen, counter-screen for TRPC6 inhibitor project, confirmation (AID 2779;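 active means membrane potential signal moving either way by over 3 SD of the maximum-effect control, in both duplicate plates, meaning non-specific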); conditions: parental HEK293 membrane potential dye fluorescence; at 10 µM; maximal acetylcholine challenge after compound addition
[36] = nonspecific voltage dye signal in HEK293 – cell-based, parental HEK293, counter-screen for TRPC6 inhibitor project, confirmation (AID 2780;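 active means membrane potential signal shifting up or down by more than 3 SD of buffer-only wells, on both duplicate plates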); conditions: parental HEK293 membrane potential dye fluorescence; at 10 µM
[37] = target: Short transient receptor potential channel 6 (Mus musculus) (UniProt Q61143); test: blockers of TRPC6 cation channel activity – HEK293 cells, membrane potential dye, duplicate, confirmation (AID 488960;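 active means fluorescence ratio falls more than 5 SD below the full-stimulation control mean, in both duplicate runs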); conditions: ACh-evoked depolarization, at 10 µM; hits give high values
[38] = target: Short transient receptor potential channel 6 (Mus musculus) (UniProt Q61143); test: mouse TRPC6 channel activators, confirmation, HEK293 cells, membrane potential dye, duplicate (AID 488961;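 active means ratio signal rise beyond 5 SD above unstimulated control wells' mean, seen in both duplicate runs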); conditions: HEK293-TRPC6 membrane potential dye fluorescence, FDSS, at 10 µM; hits give high values

Sequence of Potassium voltage-gated channel subfamily KQT member 1 (Homo sapiens) (P51787 whole entry, looked up): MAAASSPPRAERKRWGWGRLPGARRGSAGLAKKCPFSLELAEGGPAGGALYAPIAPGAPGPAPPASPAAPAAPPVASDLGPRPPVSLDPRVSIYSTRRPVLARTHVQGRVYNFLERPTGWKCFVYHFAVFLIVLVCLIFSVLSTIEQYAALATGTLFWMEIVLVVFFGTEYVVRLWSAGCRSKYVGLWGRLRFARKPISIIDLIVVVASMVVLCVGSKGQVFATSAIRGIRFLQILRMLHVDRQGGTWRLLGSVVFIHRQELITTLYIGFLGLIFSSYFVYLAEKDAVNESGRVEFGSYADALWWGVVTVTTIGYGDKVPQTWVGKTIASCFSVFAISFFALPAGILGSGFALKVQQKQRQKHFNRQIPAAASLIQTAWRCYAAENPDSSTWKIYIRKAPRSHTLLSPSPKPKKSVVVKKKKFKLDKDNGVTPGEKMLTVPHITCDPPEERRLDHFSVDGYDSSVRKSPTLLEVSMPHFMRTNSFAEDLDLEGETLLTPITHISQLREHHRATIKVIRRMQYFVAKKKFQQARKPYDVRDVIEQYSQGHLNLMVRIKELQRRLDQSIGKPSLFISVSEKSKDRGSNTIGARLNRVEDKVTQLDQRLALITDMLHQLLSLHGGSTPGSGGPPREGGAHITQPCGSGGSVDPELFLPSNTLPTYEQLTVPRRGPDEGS
Sequence of Inward rectifier potassium channel 2 (Mus musculus) (P35561 whole entry, looked up): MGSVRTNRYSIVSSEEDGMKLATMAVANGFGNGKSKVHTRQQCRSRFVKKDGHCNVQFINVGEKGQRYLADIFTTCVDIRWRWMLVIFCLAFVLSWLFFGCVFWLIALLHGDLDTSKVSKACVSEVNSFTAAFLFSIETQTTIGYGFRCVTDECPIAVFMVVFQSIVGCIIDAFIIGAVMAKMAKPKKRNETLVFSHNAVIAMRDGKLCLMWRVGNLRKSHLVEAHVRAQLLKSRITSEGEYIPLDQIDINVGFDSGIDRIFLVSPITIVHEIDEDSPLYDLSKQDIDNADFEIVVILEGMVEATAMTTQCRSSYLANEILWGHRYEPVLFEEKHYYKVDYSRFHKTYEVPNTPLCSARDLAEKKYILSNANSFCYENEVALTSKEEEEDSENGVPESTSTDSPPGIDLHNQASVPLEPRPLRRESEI
Sequence of Short transient receptor potential channel 6 (Mus musculus) (Q61143 whole entry, looked up): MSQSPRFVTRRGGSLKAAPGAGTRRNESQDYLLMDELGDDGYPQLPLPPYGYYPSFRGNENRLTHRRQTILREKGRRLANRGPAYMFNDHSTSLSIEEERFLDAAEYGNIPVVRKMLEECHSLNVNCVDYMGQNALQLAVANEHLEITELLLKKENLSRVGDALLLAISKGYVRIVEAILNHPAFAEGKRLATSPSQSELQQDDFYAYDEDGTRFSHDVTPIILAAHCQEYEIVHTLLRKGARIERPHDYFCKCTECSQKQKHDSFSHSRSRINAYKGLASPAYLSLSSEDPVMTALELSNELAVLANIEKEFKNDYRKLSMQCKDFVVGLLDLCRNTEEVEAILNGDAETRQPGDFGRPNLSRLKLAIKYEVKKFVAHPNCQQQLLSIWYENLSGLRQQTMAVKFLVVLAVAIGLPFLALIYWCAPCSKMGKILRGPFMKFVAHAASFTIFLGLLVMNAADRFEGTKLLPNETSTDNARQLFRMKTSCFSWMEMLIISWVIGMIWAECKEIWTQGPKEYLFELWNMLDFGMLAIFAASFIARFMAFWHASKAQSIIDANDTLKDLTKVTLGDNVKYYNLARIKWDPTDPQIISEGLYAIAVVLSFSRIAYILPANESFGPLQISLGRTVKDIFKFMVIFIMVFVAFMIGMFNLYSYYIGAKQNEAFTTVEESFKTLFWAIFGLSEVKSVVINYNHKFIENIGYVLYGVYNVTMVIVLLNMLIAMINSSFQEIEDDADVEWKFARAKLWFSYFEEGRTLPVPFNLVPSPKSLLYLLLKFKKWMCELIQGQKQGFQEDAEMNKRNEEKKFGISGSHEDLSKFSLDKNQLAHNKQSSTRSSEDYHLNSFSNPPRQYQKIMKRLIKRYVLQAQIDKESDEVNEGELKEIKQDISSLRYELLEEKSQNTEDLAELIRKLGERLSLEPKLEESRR
Sequence of Short transient receptor potential channel 4 (Mus musculus) (Q9QUQ5 whole entry, looked up): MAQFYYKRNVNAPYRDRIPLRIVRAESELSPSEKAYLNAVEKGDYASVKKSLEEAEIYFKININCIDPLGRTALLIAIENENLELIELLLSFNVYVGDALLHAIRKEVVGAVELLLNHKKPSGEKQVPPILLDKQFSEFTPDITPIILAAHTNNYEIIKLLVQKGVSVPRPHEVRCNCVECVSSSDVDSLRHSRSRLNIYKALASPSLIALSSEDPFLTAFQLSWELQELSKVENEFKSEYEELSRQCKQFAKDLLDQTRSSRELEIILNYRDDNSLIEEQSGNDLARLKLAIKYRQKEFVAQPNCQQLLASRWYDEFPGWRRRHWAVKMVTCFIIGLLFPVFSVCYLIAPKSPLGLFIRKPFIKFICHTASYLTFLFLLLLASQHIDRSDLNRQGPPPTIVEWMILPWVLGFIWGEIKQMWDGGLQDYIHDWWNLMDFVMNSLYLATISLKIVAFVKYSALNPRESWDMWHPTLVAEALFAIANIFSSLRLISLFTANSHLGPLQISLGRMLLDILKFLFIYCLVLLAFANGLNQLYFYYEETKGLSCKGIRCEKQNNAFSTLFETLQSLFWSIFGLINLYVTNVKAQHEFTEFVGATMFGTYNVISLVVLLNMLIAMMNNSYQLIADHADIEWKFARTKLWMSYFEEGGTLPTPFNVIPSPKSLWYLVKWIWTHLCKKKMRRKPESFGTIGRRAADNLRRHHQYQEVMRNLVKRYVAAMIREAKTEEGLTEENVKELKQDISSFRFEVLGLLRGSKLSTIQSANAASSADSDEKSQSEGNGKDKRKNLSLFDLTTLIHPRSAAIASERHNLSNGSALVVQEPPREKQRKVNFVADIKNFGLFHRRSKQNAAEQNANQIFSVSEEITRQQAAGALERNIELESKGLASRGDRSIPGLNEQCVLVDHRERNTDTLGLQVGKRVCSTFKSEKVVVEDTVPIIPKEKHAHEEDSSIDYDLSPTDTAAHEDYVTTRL
Sequence of Potassium voltage-gated channel subfamily E member 1 (Homo sapiens) + Potassium voltage-gated channel subfamily KQT member 1 (Homo sapiens) (P51787 whole entry, looked up): as the sequence (P51787 whole entry, looked up) above

CCc1ccc(NC(=O)C(=O)NNC(=O)c2cccs2)cc1
inactive: outcome [1] | activity increase over 3SD of controls [3] -16% | activity over 3SD threshold [6] -22.9% | outcome [7] | outcome [11]
active: FluxOR signal as % of negative control (100 = no effect) [2] 310% | activation over 3SD threshold [4] 85.7% | potentiation, less the hit threshold [5] 26.8% | activation [8] 360% | potentiation [9] 159% | potentiation [10] 421%

CC(=O)N(C1=C(Cl)C(=O)c2ccccc2C1=O)c1ccc(C(=O)O)cc1
inactive: outcome [1] | outcome [2]
active: inhibition [12] 158% | fluorescence ratio (Tl flux) [13] 0.205 | inhibition [14] 124%

N#Cc1c(-c2ccccc2)nc(SCc2cccc(C(F)(F)F)c2)[nH]c1=O
active: FluxOR signal as % of negative control (100 = no effect) [2] 58% | potentiation, less the hit threshold [5] 6%
inactive: outcome [1] | activity increase over 3SD of controls [3] -8.3% | activation over 3SD threshold [4] -15% | activity over 3SD threshold [6] -39.2% | outcome [7]

CCc1ccc(-c2nn(-c3ccccc3)cc2CSC(=N)N)cc1
inactive: outcome [2] | outcome [16] | outcome [17] | outcome [18] | outcome [19] | outcome [20] | outcome [21] | outcome [22] | outcome [23] | outcome [24] | outcome [25] | outcome [26] | outcome [28] | outcome [29] | outcome [31] | outcome [32]
active: Tl flux remaining, % of negative control (hits give low values) [1] 33.5% | activation [15] 125% | activation [27] 43.7% | activation [30] 24.4% | inhibition [12] 126% | fluorescence ratio (Tl flux) [13] 0.302 | inhibition [14] 114%

N=c1c2c(-c3ccccc3)c(-c3ccccc3)n(Cc3ccccc3)c2ncn1CCCO
active: Tl flux remaining, % of negative control (hits give low values) [1] 37%
inactive: outcome [2] | outcome [33] | outcome [34] | outcome [35] | outcome [36] | outcome [37] | outcome [38]

O=C(NCc1ccc2c(c1)OCO2)C12CC3CC(CC(C3)C1)C2
active: potentiation, less the hit threshold [5] 73.5%
inactive: outcome [1] | outcome [2] | activity increase over 3SD of controls [3] -12% | activation over 3SD threshold [4] -10.2% | activity over 3SD threshold [6] -47% | outcome [7]

O=C(NCc1ccc2c(c1)OCO2)c1ccc(Cl)s1
inactive: outcome [1] | outcome [2] | activity over 3SD threshold [6] -17.6% | outcome [7]
active: activity increase over 3SD of controls [3] 5.5% | activation over 3SD threshold [4] 49.7% | potentiation, less the hit threshold [5] 16.7%

C/C(=N\NC(=O)c1ccoc1C)c1ccccc1O
active: activity increase over 3SD of controls [3] 53.8% | potentiation, less the hit threshold [5] 52.9%
inactive: outcome [1] | outcome [2] | activation over 3SD threshold [4] -7.3% | activity over 3SD threshold [6] -16.7% | outcome [7]
